Reference: ChEMBL document CHEMBL3988442, “University of Dundee, Small-Polar-MMV Screening Library” (2021)
For some of these results: Measured potencies and affinities stand elsewhere.

Legend:
Set-up in all cases: scale not given: direction of the effect not stated beside the values
[1] = biological target: Protein translocase subunit SecA (Escherichia coli (strain K12)) (UniProt P10408); experiment: Assay to Identify E. coli SecA ATPase Inhibitors; type: functional; settings: 30 µM
[2] = biological target: T1, Ubiquitin-activating enzyme e1, putative (Leishmania donovani (strain BPK282A1)) (UniProt E9BSI1); experiment: Leishmania donovani Ubiquitin Activating Enzyme (LdE1); type: functional; settings: 30 µM
T1 sequence (whole entry): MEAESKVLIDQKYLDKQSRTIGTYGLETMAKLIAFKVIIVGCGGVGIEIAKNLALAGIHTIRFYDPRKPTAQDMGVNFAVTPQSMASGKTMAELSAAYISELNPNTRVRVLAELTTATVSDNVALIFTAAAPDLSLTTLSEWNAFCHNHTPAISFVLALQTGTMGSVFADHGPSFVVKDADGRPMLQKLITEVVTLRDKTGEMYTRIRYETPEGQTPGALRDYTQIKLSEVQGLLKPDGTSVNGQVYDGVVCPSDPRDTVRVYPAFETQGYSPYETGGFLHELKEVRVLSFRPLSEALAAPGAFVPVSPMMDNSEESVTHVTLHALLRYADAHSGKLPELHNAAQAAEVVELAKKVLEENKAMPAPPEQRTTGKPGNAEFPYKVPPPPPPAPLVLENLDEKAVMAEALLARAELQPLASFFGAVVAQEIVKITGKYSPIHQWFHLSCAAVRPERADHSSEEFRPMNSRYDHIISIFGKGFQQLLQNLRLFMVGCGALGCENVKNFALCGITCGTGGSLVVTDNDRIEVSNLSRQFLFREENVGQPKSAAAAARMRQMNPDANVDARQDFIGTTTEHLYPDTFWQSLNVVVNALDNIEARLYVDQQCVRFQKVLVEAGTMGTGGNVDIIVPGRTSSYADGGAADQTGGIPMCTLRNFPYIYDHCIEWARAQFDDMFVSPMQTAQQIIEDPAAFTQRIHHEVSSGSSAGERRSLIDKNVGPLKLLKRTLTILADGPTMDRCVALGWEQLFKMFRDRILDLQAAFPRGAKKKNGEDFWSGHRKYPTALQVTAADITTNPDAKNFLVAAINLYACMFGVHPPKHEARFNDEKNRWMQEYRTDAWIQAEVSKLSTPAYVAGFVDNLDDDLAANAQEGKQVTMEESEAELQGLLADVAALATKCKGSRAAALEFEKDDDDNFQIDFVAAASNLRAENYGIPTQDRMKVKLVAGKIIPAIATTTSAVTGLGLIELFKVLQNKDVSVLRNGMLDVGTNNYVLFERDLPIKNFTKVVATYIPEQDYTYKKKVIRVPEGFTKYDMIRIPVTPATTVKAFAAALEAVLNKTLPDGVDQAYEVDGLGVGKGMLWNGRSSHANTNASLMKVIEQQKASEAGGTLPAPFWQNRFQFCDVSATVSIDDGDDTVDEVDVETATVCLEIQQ

[3] = biological target: AMP-activated protein kinase, AMPK (Homo sapiens) (UniProt P54646+O43741+P54619+Q9UGJ0+Q9Y478+Q13131+Q9UGI9); experiment: AMP-dependent Kinase enzyme assay. An in vitro enzyme assay that detects ADP turnover that is directly proportional to AMPK activity. This uses naive AMPK that is activated during the assay with MK-8722; type: functional; settings: 30 µM
[4] = biological target: Sialic acid-binding Ig-like lectin 9 (Homo sapiens) (UniProt Q9Y336); experiment: Hs-Siglec9 ALPHAscreen SOP 20170721; settings: 10 µM
Sequence of Sialic acid-binding Ig-like lectin 9 (Homo sapiens) (Q9Y336 whole entry): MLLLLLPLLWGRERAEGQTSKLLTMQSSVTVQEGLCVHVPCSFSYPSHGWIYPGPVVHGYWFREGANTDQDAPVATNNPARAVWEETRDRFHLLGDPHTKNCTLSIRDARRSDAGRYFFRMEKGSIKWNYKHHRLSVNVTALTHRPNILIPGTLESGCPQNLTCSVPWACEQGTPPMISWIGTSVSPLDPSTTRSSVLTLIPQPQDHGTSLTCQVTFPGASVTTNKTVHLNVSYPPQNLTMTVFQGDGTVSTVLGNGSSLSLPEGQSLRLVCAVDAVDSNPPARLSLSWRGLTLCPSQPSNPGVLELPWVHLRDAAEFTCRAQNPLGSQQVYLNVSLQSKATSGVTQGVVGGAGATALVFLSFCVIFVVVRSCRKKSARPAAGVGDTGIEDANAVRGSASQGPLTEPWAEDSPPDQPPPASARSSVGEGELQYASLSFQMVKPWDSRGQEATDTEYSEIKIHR

Trypanosoma cruzi = experiment: Trypanosoma cruzi phosphomannomutase and mannose-1-phosphate guanylyltransferase assay; type: functional; settings: 10 µM
[5] = biological target: T2, Arginase-2, mitochondrial (Homo sapiens) (UniProt P78540); experiment: in vitro enzyme assay to detect the production of urea directly proportional to the activity of Arginase II; type: functional; settings: 33.3 µM; note: in the data most compounds retested in dose-response had high values
T2 sequence (whole entry): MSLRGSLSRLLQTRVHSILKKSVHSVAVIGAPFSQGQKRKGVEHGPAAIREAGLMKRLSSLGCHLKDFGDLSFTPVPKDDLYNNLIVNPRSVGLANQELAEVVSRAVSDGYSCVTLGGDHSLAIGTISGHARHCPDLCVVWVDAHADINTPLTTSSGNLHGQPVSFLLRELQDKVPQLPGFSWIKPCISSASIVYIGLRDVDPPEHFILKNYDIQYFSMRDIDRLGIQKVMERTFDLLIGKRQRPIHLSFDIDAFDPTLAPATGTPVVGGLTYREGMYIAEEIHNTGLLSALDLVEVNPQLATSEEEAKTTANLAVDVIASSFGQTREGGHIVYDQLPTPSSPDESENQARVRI

[6] = biological target: T3, Proteasome subunit beta (Trypanosoma cruzi) (UniProt O96673); experiment: Trypanosoma cruzi proteasome chymotrypsin-like activity (TcProtChymo) assay.; note: in the data most compounds retested in dose-response had high values; type: functional; settings: 9.37 µM
T3 sequence (whole entry): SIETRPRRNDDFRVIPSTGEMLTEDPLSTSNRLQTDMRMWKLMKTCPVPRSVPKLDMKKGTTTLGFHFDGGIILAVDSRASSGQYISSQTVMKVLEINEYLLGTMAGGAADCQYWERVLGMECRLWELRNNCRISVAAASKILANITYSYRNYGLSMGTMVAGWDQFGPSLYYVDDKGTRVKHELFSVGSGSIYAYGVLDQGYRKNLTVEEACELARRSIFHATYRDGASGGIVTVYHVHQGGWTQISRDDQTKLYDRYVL

Homo sapiens = species: Homo sapiens; experiment: To identify inhibition of the IFN signalling (Jak-Stat) pathway via expression of an eGFP reporter gene under the control of an IFN-stimulated response element (ISRE) containing MxA promoter.; type: functional; settings: 30 µM
[7] = biological target: T4, Tyrosyl-tRNA synthetase, putative (Trypanosoma cruzi (strain CL Brener)) (UniProt Q4DSP6); experiment: Trypanosoma cruzi tyrosyl tRNA synthetase (TcYRS) _High Tyrosine SOP; type: functional; settings: 30 µM; note: in the data most compounds retested in dose-response had high values
T4 sequence (whole entry): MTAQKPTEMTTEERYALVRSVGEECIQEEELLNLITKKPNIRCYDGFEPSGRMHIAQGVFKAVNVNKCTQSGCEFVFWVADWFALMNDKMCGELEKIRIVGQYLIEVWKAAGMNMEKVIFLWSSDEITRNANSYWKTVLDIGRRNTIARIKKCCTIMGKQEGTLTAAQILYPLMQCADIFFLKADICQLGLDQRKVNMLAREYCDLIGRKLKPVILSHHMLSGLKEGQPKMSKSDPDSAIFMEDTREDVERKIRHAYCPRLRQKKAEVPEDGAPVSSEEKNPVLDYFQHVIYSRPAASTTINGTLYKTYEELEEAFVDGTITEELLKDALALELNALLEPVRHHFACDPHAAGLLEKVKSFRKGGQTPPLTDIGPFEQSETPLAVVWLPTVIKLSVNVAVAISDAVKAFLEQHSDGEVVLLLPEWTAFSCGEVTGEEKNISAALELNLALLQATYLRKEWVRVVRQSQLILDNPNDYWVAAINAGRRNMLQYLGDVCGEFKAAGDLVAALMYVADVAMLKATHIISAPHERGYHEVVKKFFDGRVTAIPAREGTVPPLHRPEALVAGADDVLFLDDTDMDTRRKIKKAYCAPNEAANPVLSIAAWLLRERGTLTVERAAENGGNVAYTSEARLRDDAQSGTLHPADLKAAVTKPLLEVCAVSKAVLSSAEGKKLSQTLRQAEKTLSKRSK

[8] = biological target: T4, Tyrosyl-tRNA synthetase, putative (Trypanosoma cruzi (strain CL Brener)); experiment: Trypanosoma cruzi tyrosyl tRNA synthetase (TcYRS) SOP; type: functional; settings: 30 µM
[9] = biological target: Chromo domain-containing protein 1 (Saccharomyces cerevisiae (strain ATCC 204508 / S288c) (Baker's yeast)) (UniProt P32657); experiment: ScCHD-1 Enzyme Inhibition Assay; type: functional; settings: 30 µM; note: in the data most compounds retested in dose-response had high values
Sequence of Chromo domain-containing protein 1 (Saccharomyces cerevisiae (strain ATCC 204508 / S288c) (Baker's yeast)) (P32657 whole entry, the tested form may be a part): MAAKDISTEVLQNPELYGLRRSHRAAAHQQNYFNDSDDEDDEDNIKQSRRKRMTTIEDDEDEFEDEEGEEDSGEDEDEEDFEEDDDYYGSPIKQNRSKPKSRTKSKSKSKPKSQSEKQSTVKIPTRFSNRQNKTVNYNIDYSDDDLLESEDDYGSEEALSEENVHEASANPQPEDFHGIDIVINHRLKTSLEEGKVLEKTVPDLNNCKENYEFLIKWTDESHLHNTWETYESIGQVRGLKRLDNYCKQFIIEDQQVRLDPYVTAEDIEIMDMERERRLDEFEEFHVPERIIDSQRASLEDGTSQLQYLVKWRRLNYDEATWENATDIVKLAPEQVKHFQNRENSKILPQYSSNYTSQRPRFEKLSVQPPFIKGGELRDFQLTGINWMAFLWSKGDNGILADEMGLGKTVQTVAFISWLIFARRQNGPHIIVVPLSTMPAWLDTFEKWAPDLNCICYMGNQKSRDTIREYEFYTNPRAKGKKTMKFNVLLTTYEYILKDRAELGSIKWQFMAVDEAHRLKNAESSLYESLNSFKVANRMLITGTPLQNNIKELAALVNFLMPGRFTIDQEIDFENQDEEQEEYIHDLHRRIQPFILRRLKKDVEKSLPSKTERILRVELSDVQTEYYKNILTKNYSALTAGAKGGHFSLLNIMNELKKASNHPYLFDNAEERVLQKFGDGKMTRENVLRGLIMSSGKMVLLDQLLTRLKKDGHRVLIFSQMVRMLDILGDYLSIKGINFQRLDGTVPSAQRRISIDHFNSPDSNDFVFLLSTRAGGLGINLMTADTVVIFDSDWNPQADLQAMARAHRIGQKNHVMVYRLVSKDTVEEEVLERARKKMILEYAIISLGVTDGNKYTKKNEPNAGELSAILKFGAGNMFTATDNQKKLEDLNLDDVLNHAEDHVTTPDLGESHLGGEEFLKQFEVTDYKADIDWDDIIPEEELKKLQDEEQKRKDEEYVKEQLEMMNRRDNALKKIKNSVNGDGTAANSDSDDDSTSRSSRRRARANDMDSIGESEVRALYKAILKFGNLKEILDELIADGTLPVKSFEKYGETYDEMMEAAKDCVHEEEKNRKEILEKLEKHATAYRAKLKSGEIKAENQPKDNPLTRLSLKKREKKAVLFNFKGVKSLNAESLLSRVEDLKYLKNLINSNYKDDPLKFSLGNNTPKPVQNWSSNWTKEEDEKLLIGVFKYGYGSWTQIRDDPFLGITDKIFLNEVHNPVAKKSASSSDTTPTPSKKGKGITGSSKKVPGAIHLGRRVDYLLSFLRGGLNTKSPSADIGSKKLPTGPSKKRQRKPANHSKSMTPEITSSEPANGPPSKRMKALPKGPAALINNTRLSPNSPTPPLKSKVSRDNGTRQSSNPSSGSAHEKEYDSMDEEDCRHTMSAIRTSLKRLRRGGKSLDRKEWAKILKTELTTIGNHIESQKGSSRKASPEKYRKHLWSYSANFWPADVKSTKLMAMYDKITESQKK

Sequence of Protein translocase subunit SecA (Escherichia coli (strain K12)) (P10408 whole entry): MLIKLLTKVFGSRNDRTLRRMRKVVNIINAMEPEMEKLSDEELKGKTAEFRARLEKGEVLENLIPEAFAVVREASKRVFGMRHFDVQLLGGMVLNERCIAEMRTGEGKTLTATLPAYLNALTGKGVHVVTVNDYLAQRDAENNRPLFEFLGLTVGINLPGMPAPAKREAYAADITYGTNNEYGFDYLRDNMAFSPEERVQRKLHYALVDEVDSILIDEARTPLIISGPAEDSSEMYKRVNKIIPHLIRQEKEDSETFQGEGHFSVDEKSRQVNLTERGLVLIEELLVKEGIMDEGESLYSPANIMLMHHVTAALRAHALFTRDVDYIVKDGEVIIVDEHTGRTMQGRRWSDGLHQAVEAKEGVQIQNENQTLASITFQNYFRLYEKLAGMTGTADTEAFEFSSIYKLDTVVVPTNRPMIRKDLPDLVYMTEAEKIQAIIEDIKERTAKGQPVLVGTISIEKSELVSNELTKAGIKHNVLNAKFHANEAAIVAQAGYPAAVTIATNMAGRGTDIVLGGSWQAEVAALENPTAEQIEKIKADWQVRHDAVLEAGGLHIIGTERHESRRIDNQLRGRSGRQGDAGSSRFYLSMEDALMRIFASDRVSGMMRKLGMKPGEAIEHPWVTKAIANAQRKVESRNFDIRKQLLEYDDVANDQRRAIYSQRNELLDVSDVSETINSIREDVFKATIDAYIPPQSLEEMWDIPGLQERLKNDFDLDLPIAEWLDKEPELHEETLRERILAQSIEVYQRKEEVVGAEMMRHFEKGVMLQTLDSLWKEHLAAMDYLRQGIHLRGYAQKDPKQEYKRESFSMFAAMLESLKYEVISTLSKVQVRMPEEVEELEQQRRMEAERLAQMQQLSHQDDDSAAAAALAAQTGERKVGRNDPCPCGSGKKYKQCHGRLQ

Compound | Percent Effect [1] [%] | Percent Effect [2] [%] | Percent Effect [3] [%] | Percent Effect [4] [%] | Percent Effect (Trypanosoma cruzi) [%] | Percent Effect [5] [%] | Percent Effect [6] [%] | Percent Effect (Homo sapiens) [%] | Percent Effect [7] [%] | Percent Effect [8] [%] | Percent Effect [9] [%]
COc1cccc2c1OCC(CNC(=O)CCCN1CCOCC1)C2 (configuration not stated) | -1.74 | 5.41 | -7.92 | 19.8 | 2.05 | -0.248 | 13.1 | 11.9 | 8.6 | 18.5 | -5.59
COCc1cccc(NC(C)C(=O)N(C)Cc2cccc(F)c2)c1 (configuration not stated) | -7.47 | -2.7 | -1.66 | -7.46 | -3.23 | -0.744 | 6.44 | -12.8 | 1.07 | 1.24 | -5.78
CC(OCC1CC1)C(=O)N1CCCN(Cc2nccn2C)CC1 (configuration not stated) | 0.276 | 13.9 | -2.47 | -3.62 | -5.64 | 1.07 | 19.4 | 10.6 | 3.12 | 7.59 | -24.1
COc1ccccc1NC(=O)NCC(O)(c1ccccc1)C1CC1 (configuration not stated) | -6.75 | 11 | -22.1 | 33.1 | 7.05 | 7.27 | 12.9 | 7.23 | 0 | 10 | -6.95
Cc1nc(CN2C(=O)COC3(CCN(Cc4nccs4)CC3)C2C)cs1 (configuration not stated) | -1.57 | 0 | -5.34 | 5.68 | 4.56 | -4.39 | 2.48 | -3.19 | 6.25 | 13.6 | -5.58
Cc1cnn(CC2CN(Cc3cccc(C(=O)N(C)C)c3)CCO2)c1 (configuration not stated) | -2.21 | 23.4 | -1.81 | 0.495 | 3.56 | -7.83 | 14.7 | 14.3 | 7.77 | 19.5 | -9.57
CCc1nnsc1C(=O)N1CCCN(Cc2nccn2C)CC1 | -2.29 | -96.1 | 4.85 | 9.93 | 3.04 | 0.632 | 2.18 | 3.59 | 1.91 | -2.35 | -8.53
CN1CCOC(CN(C(=O)Cc2ccccc2F)c2nccs2)C1 (configuration not stated) | -1.47 | 0 | -3.71 | 11.3 | 8.82 | -2.03 | -0.539 | 1.86 | 1.98 | 6.1 | 5.97
O=C([C@H]1COC[C@H]2CN(C3CCCC3)C[C@H]21)N1CCCCO1 | -1.86 | 0 | 2.27 | 5.11 | -0.579 | -51.4 | 2.39 | -22.5 | 0 | -5 | -3.46
CN1N=C(C(=O)NCc2ccc3c(c2)CCCN3C)CCC1=O | -4.45 | 8.86 | 30.5 | -1.03 | 4.41 | 0.215 | 21.4 | 0.664 | 6.25 | 10.1 | -23
COCC1CN(Cc2cc(C)on2)Cc2cn(C)nc21 (configuration not stated) | -1.68 | 8 | 1.48 | 12.2 | -0.965 | -24.2 | 9.06 | -11 | 6.25 | 10 | -4.54
CC(C)NC(=O)c1sccc1N(C)S(=O)(=O)c1ccc(Cl)cc1 | 2.02 | 7.89 | 10.6 | -13 | -7.5 | 11.8 | 13.1 | 22.6 | -2.13 | 0 | -5.6
Cc1cccc(COC[C@@H]2CC[C@H]3[C@H](CCN3Cc3ccco3)O2)n1 | -0.0692 | 16.4 | -0.44 | 9.35 | 7.74 | -2.79 | 15.2 | -16.7 | 5.21 | 13.6 | -7.59
CCCc1nc(C)cc(N2CCC3(CCC(=O)N(CCOC)C3)CC2)n1 | -4.76 | 10.8 | -6.4 | -1.18 | -0.489 | -0.744 | 10.9 | -7.21 | 4.3 | 13.6 | -3.56
O=C(Cn1c(=O)n(Cc2ccco2)c2ncccc21)NC1CCCCC1 | -8.09 | 14.9 | -4.42 | 11.5 | 8.5 | -4.41 | 18.6 | 3.85 | 6.45 | 14.3 | 53
Cc1ncsc1C(=O)N(C)Cc1ccncc1 | -4.37 | 10.5 | 3 | -5.42 | -6.58 | -2.68 | 16 | 23.6 | 1.47 | -7.32 | -6
Cc1nc2c(c(C)c1CC(=O)Nc1ccc(Cl)cc1)c(=O)[nH]n2C | -8.55 | 10.7 | -2.37 | 20.4 | 5.36 | 6.77 | 6.97 | 11.7 | 3.83 | 13.6 | 3.39
